In PubChem BioAssay (NCI):
The panel holds about 79,000 compounds, 15% with a hit somewhere; the sample as a whole holds those more often. A number with no mark means an inactive call. Activity calls are given as the source filed them. Rule as the data show it: active = growth inhibition above about 70%; inactive = the rest.

Legend:
[1] = NCI Yeast Anticancer Drug Screen. Data for the rad52 strain (AID 147);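 also: 0% = growth of vehicle-treated control cultures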; conditions: S. cerevisiae rad52 mutant growth inhibition, hits give high values
In short: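 Compounds are applied to a genetically defined yeast strain lacking normal DNA damage repair, and inhibition of growth is expressed relative to cultures given vehicle only.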

[2] = NCI Yeast Anticancer Drug Screen. Data for the wt1 strain (AID 149);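 also: 0% = growth of vehicle-treated wt1 cultures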; conditions: S. cerevisiae wt1 strain (SPY 50644) growth inhibition, hits give high values
In short: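 Readout: yeast growth inhibition, normalised to vehicle controls, in the wt1 strain exposed to test compounds.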

[3] = NCI Yeast Anticancer Drug Screen. Data for the rad50EPP+ strain (AID 151);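 also: 0% = growth of vehicle-treated control cultures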; conditions: S. cerevisiae rad50 mutant strain, hits give high values
In short: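 Compounds were applied to the rad50EPP+ yeast strain, which bears a defined DNA repair alteration, and growth inhibition was determined relative to vehicle-treated cultures.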

[4] = NCI Yeast Anticancer Drug Screen. Data for the mgt1 strain (AID 153); conditions: S. cerevisiae mgt1 mutant growth inhibition, hits give high values
In short: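 Strain: mgt1 yeast, one of a set carrying defined DNA damage repair or cell cycle control alterations. Compound-treated growth compared with vehicle.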

[5] = NCI Yeast Anticancer Drug Screen. Data for the rad50 strain (AID 155);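 also: 0% = growth of vehicle-only cultures of the same strain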; conditions: S. cerevisiae rad50 strain growth inhibition, hits give high values
In short: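 Compounds were tested on a yeast strain with an engineered DNA damage repair alteration; the reported value is growth inhibition normalised to vehicle treatment.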

[6] = NCI Yeast Anticancer Drug Screen. Data for the mec2-1 strain (AID 157); conditions: S. cerevisiae mec2-1 strain, hits give high values
In short: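 Strain: mec2-1 (DNA repair/cell cycle alteration). Compound exposure, then growth measured; inhibition expressed relative to vehicle.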

[7] = NCI Yeast Anticancer Drug Screen. Data for the rad14 strain (AID 159);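 also: 0% = growth of vehicle-treated control cultures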; conditions: S. cerevisiae rad14 strain growth inhibition, hits give high values
In short: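 Compound-treated yeast with a defined DNA-repair lesion; growth inhibition normalised to vehicle-treated cultures.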

[8] = NCI Yeast Anticancer Drug Screen. Data for the sgs1 mgt1 strain (AID 161);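 also: 0% = growth of cultures given vehicle only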; conditions: S. cerevisiae sgs1 mgt1 strain, hits give high values
In short: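 Test agents were incubated with a DNA-repair-mutant yeast strain. Growth was then read and compared against vehicle-treated controls.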

[9] = NCI Yeast Anticancer Drug Screen. Data for the CLN2oe strain (AID 163);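 also: 0% = growth of vehicle-only control cultures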; conditions: S. cerevisiae CLN2oe strain, hits give high values
In short: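 Growth of a genetically modified yeast strain is measured after compound exposure and compared with cultures given vehicle alone.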

[10] = NCI Yeast Anticancer Drug Screen. Data for the bub3 strain (AID 167); conditions: S. cerevisiae bub3 mutant strain, hits give high values
In short: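 Growth of a checkpoint-deficient yeast mutant is measured after compound exposure. Values represent inhibition relative to vehicle.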

[11] = NCI Yeast Anticancer Drug Screen. Data for the wt2 strain (AID 169);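 also: 0% = growth of vehicle-treated yeast cultures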; conditions: S. cerevisiae wt2 strain growth inhibition, hits give high values
In short: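 This strain belongs to a panel of yeast strains with defined genetic alterations in DNA damage repair or cell cycle control. Compounds are applied, and growth inhibition is measured against vehicle-treated cultures.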

[12] = NCI Yeast Anticancer Drug Screen. Data for the sgs1 strain (AID 173);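 also: 0% = growth of vehicle-only control cultures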; conditions: S. cerevisiae sgs1 mutant, hits give high values
In short: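 Growth of a yeast strain bearing a defined genetic alteration is measured after compound treatment. Inhibition is expressed relative to vehicle-only controls.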

[13] = NCI Yeast Anticancer Drug Screen. Data for the mlh1 rad18 strain (AID 175); conditions: S. cerevisiae mlh1 rad18 strain growth inhibition, hits give high values
In short: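 Read-out is yeast growth inhibition, calculated against vehicle-only controls. The compound was applied to a strain engineered with DNA damage repair alterations.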

[14] = NCI Yeast Anticancer Drug Screen. Data for the rad18 strain (AID 177); conditions: S. cerevisiae rad18 mutant growth inhibition, hits give high values
In short: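 Growth of the mutant yeast strain after compound exposure, normalised to vehicle-only cultures.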

[15] = NCI Yeast Anticancer Drug Screen. Data for the cln2 rad14 strain (AID 165);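 also: 0% = growth equal to vehicle treated cultures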; conditions: S. cerevisiae cln2 rad14 strain, hits give high values
In short: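 Compounds are applied to the cln2 rad14 yeast strain, and growth is then compared with that of vehicle-treated cultures to give inhibition.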

[16] = NCI Yeast Anticancer Drug Screen. Data for the mlh1 strain (AID 171);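 also: 0% = growth of vehicle-treated control cultures of the same strain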; conditions: S. cerevisiae mlh1 strain growth inhibition, hits give high values
In short: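 Growth of the mutant yeast strain after compound exposure, expressed as inhibition relative to vehicle-only controls.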

[17] = at 5.0 µM (retest, dose inferred, filed as 0.5)
[18] = at 50.0 µM (retest, dose inferred, filed as 5.0)

SMILES: NNC(=O)CCc1cc2ccccc2c2ccccc12
- growth inhibition ([1]; at 1.2 µM): -15%
- growth inhibition ([1]; at 3.7 µM): -10%
- growth inhibition ([1]; at 11.0 µM): -5%
- growth inhibition ([1]; at 33.0 µM): 26%
- growth inhibition ([1]; at 100.0 µM): 99% (active)
- growth inhibition ([2]; at 1.2 µM): 3%
- growth inhibition ([2]; at 3.7 µM): 2%
- growth inhibition ([2]; at 11.0 µM): 9%
- growth inhibition ([2]; at 33.0 µM): 4%
- growth inhibition ([2]; at 100.0 µM): 99% (active)
- growth inhibition ([3]; at 1.2 µM): -8%
- growth inhibition ([3]; at 3.7 µM): -21%
- growth inhibition ([3]; at 11.0 µM): -16%
- growth inhibition ([3]; at 33.0 µM): 28%
- growth inhibition ([3]; at 100.0 µM): 50%
- growth inhibition ([4]; at 1.2 µM): -3%
- growth inhibition ([4]; at 3.7 µM): -8%
- growth inhibition ([4]; at 11.0 µM): -2%
- growth inhibition ([4]; at 33.0 µM): 1%
- growth inhibition ([4]; at 100.0 µM): 99% (active)
- growth inhibition ([5]; at 1.2 µM): -13%
- growth inhibition ([5]; at 3.7 µM): -16%
- growth inhibition [5, 17]: 19%
- growth inhibition ([5]; at 11.0 µM): -12%
- growth inhibition ([5]; at 33.0 µM): 38%
- growth inhibition [5, 18]: 99% (active)
- growth inhibition ([5]; at 50.0 µM): 97.9% (active)
- growth inhibition ([5]; at 100.0 µM): 99% (active)
- growth inhibition ([6]; at 1.2 µM): -2%
- growth inhibition ([6]; at 3.7 µM): -2%
- growth inhibition [6, 17]: 12%
- growth inhibition ([6]; at 11.0 µM): -2%
- growth inhibition ([6]; at 33.0 µM): -2%
- growth inhibition [6, 18]: 99% (active)
- growth inhibition ([6]; at 50.0 µM): 98.8% (active)
- growth inhibition ([6]; at 100.0 µM): 99% (active)
- growth inhibition ([7]; at 1.2 µM): -2%
- growth inhibition ([7]; at 3.7 µM): -1%
- growth inhibition ([7]; at 11.0 µM): 23%
- growth inhibition ([7]; at 33.0 µM): 31%
- growth inhibition ([7]; at 100.0 µM): 99% (active)
- growth inhibition [8, 17]: 28%
- growth inhibition [8, 18]: 98% (active)
- growth inhibition ([8]; at 50.0 µM): 98.5% (active)
- growth inhibition ([9]; at 1.2 µM): -9%
- growth inhibition ([9]; at 3.7 µM): -7%
- growth inhibition ([9]; at 11.0 µM): -12%
- growth inhibition ([9]; at 33.0 µM): -2%
- growth inhibition ([9]; at 100.0 µM): 99% (active)
- growth inhibition ([10]; at 1.2 µM): -7%
- growth inhibition ([10]; at 3.7 µM): -8%
- growth inhibition [10, 17]: 50%
- growth inhibition ([10]; at 11.0 µM): -9%
- growth inhibition ([10]; at 33.0 µM): 18%
- growth inhibition [10, 18]: 98% (active)
- growth inhibition ([10]; at 50.0 µM): 98.8% (active)
- growth inhibition ([10]; at 100.0 µM): 99% (active)
- growth inhibition ([11]; at 1.2 µM): -8%
- growth inhibition ([11]; at 3.7 µM): 1%
- growth inhibition ([11]; at 11.0 µM): 18%
- growth inhibition ([11]; at 33.0 µM): 53%
- growth inhibition ([11]; at 100.0 µM): 100% (active)
- growth inhibition ([12]; at 1.2 µM): -20%
- growth inhibition ([12]; at 3.7 µM): -8%
- growth inhibition ([12]; at 11.0 µM): 9%
- growth inhibition ([12]; at 33.0 µM): 43%
- growth inhibition ([12]; at 100.0 µM): 99% (active)
- growth inhibition [13, 17]: 45%
- growth inhibition [13, 18]: 98% (active)
- growth inhibition ([13]; at 50.0 µM): 98.5% (active)
- growth inhibition ([14]; at 1.2 µM): -6%
- growth inhibition ([14]; at 3.7 µM): -5%
- growth inhibition ([14]; at 11.0 µM): 0%
- growth inhibition ([14]; at 33.0 µM): 30%
- growth inhibition ([14]; at 100.0 µM): 99% (active)

SMILES: Cc1c2ccnc(C(=O)NCCN(C)C)c2cc2c3cc(O)ccc3n(C)c12
- growth inhibition ([1]; at 1.2 µM): 2%
- growth inhibition ([1]; at 3.7 µM): 23%
- growth inhibition ([1]; at 11.0 µM): 69%
- growth inhibition ([1]; at 33.0 µM): 88% (active)
- growth inhibition ([1]; at 100.0 µM): 92% (active)
- growth inhibition ([2]; at 1.2 µM): 2%
- growth inhibition ([2]; at 3.7 µM): 5%
- growth inhibition ([2]; at 11.0 µM): 10%
- growth inhibition ([2]; at 33.0 µM): 20%
- growth inhibition ([2]; at 100.0 µM): 29%
- growth inhibition ([3]; at 1.2 µM): -2%
- growth inhibition ([3]; at 3.7 µM): 4%
- growth inhibition ([3]; at 11.0 µM): 22%
- growth inhibition ([3]; at 33.0 µM): 44%
- growth inhibition ([3]; at 100.0 µM): 56%
- growth inhibition ([4]; at 1.2 µM): 0%
- growth inhibition ([4]; at 3.7 µM): 2%
- growth inhibition ([4]; at 11.0 µM): 8%
- growth inhibition ([4]; at 33.0 µM): 10%
- growth inhibition ([4]; at 100.0 µM): 30%
- growth inhibition ([5]; at 1.2 µM): 1%
- growth inhibition ([5]; at 3.7 µM): 20%
- growth inhibition [5, 17]: 11%
- growth inhibition ([5]; at 11.0 µM): 67%
- growth inhibition ([5]; at 33.0 µM): 88% (active)
- growth inhibition [5, 18]: 59%
- growth inhibition ([5]; at 50.0 µM): 92.1% (active)
- growth inhibition ([5]; at 100.0 µM): 92% (active)
- growth inhibition ([6]; at 1.2 µM): 1%
- growth inhibition ([6]; at 3.7 µM): 6%
- growth inhibition [6, 17]: -7%
- growth inhibition ([6]; at 11.0 µM): 14%
- growth inhibition ([6]; at 33.0 µM): 26%
- growth inhibition [6, 18]: 7%
- growth inhibition ([6]; at 50.0 µM): 23.8%
- growth inhibition ([6]; at 100.0 µM): 39%
- growth inhibition ([7]; at 1.2 µM): 1%
- growth inhibition ([7]; at 3.7 µM): 3%
- growth inhibition ([7]; at 11.0 µM): 9%
- growth inhibition ([7]; at 33.0 µM): 21%
- growth inhibition ([7]; at 100.0 µM): 37%
- growth inhibition ([9]; at 1.2 µM): 0%
- growth inhibition ([9]; at 3.7 µM): 1%
- growth inhibition ([9]; at 11.0 µM): 0%
- growth inhibition ([9]; at 33.0 µM): 9%
- growth inhibition ([9]; at 100.0 µM): 19%
- growth inhibition [15, 17]: 4%
- growth inhibition [15, 18]: 33%
- growth inhibition ([15]; at 50.0 µM): 44.5%
- growth inhibition ([10]; at 1.2 µM): 1%
- growth inhibition ([10]; at 3.7 µM): 1%
- growth inhibition [10, 17]: 40%
- growth inhibition ([10]; at 11.0 µM): 4%
- growth inhibition ([10]; at 33.0 µM): 14%
- growth inhibition [10, 18]: 42%
- growth inhibition ([10]; at 50.0 µM): 8.05%
- growth inhibition ([10]; at 100.0 µM): 23%
- growth inhibition ([11]; at 1.2 µM): 1%
- growth inhibition ([11]; at 3.7 µM): 2%
- growth inhibition ([11]; at 11.0 µM): 7%
- growth inhibition ([11]; at 33.0 µM): 20%
- growth inhibition ([11]; at 100.0 µM): 30%
- growth inhibition ([16]; at 1.2 µM): 4%
- growth inhibition ([16]; at 3.7 µM): 4%
- growth inhibition ([16]; at 11.0 µM): 10%
- growth inhibition ([16]; at 33.0 µM): 21%
- growth inhibition ([16]; at 100.0 µM): 32%
- growth inhibition ([12]; at 1.2 µM): -2%
- growth inhibition ([12]; at 3.7 µM): 2%
- growth inhibition ([12]; at 11.0 µM): 4%
- growth inhibition ([12]; at 33.0 µM): 17%
- growth inhibition ([12]; at 100.0 µM): 32%
- growth inhibition [13, 17]: 0%
- growth inhibition [13, 18]: -1%
- growth inhibition ([13]; at 50.0 µM): 46.4%
- growth inhibition ([14]; at 1.2 µM): -5%
- growth inhibition ([14]; at 3.7 µM): -4%
- growth inhibition ([14]; at 11.0 µM): -1%
- growth inhibition ([14]; at 33.0 µM): 3%
- growth inhibition ([14]; at 100.0 µM): 15%
